Hits are enriched below; roughly 19% of the tested compounds scored in any of these assays.
IL-1B inflam inh = blocks inflammasome-driven IL-1 beta release. THP-1 LPS/ATP IL-1B secretion, AlphaLISA, 16 h; hits give low values. activity change, % at 57.5 µM. 360,000 compounds, 4.7% hits. AID 743279; in the data active = activity change below about -50%; inconclusive = mostly about -30% to -49%
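Secreted IL-1B measured by AlphaLISA bead assay after 16 h compound exposure of THP-1 cells; compounds (final up to 57.5 uM) added 1 h before LPS (250 ng/mL) and ATP (1.25 mM) stimulation; lower signal means less secretion.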
HT1080 IDH1KD tx = toxicity to HT-1080 IDH1 knockdown cells (counter line) | HT-1080 IDH1 knockdown viability, ATP luminescence, 48 h | Potency, µM (highest dose often 46.1 µM), inactives show at the highest dose activity, negative = toxicity, usual class: cytotoxic | 360,000 compounds, 2% hits;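 also: potency is read from the fitted curve at half-maximal effect; 0% = DMSO wells and -100% = cell-free medium wells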
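After a 2 h attachment period, IDH1KD HT-1080 cells took pin-transferred compound for 48 h at 37 °C; ATP-based luminescence after 10 min room-temperature reagent incubation reported viability.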
TDP1 cell CPT = growth inhibition of DT40 Tdp1-/-;hTDP1 cells with camptothecin (screen for TDP1 inhibitors). chicken DT40 Tdp1-/-;hTDP1 cells + 20 nM CPT, ATP luminescence, 48 h. 420,000 compounds, 12% hits. Potency, µM (doses to about 46.2 µM), for the others: top-dose activity change, negative = growth inhibition, usual class: inhibitors. AID 686979; also: potency is read from the fitted curve at half-maximal effect; nearly all actives have a fitted effect of over 55% in size
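Cell growth measured by CellTiter-Glo luminescence after a minimum 48 h, 37 C compound exposure with 20 nM CPT in Tdp1-knockout DT40 cells stably expressing hTDP1, seeded 400/well; qHTS titration format.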
HT1080NT lethal = kills 2HG-producing HT-1080-NT fibrosarcoma cells; Potency, µM (top dose mostly 46.1 µM), for inactives: at the highest dose activity, negative = less viability, actives largely listed as cytotoxic; HT-1080-NT fibrosarcoma viability, CellTiter-Glo ATP luminescence, 48 h; AID 686970; 360,000 compounds, 1.6% hits;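 also: NT is the 2HG producing partner of a matched IDH1 knockdown line; potency is read from the fitted curve at half-maximal effect; 0% = DMSO-treated cells and -100% = media-only wells without cells; nearly all actives have a fitted effect of over 55% in size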
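750 cells/well, RPMI + 5% FBS; 2 h settle, compound pin-transfer, 48 h at 37 degrees C. CellTiter-Glo 10 min RT, luminescence. Normalized to DMSO and media-only wells.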
DT40 TDP1 no CPT = qHTS for Inhibitors of human tyrosyl-DNA phosphodiesterase 1 (TDP1): qHTS in cells in absence of CPT; AID 686978, 2013; DT40 Tdp1-/- hTDP1 cells, no CPT, ATP luminescence, 48 h; Potency, µM (highest dose often 46.2 µM), for inactives: top-dose activity change, negative = growth inhibition, most hits filed as inhibitors; 420,000 compounds, 15% hits; also: potency is read from the fitted curve at half-maximal effect; nearly all actives have a fitted effect of over 55% in size
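Growth of hTDP1-complemented DT40 Tdp1-knockout cells is measured by ATP luminescence after at least 48 hr compound exposure at 37 °C, with DMSO substituting for the 20 nM CPT used in the parallel screen.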
uPA generation = inhibitors of cell surface uPA generation. cell surface uPA generation assay, qHTS. Potency, µM (series often up to 38.3 µM), for the others: top-dose activity change, negative = inhibition, usual class: inhibitors. 330,000 compounds, 0.31% hits. AID 540303; active = well fitted inhibition curve with a large enough effect; inconclusive = small, poorly fitted or top-dose-only effect; inactive = no such curve, though single readings can be large or run the other way; tested in mouse RAW 264.7 cells; also: potency is read from the fitted curve at half-maximal effect; nearly all actives have a fitted effect of over 55% in size
The depositor's hits bear a star; ? = inconclusive; . = not tested or not shown; [ ] = remark or other dose. Unless noted, calls follow the shape of the dose curve; as a rule, active = well fitted curve in the direction sought with a large enough effect; inconclusive = small, poorly fitted or top-dose-only effect, or another doubt; inactive = no such curve, though single readings can be large; an effect the other way counts as inactive or inconclusive. Unless noted, % is scaled to controls: 0 for no effect and ±100 for the full control effect.

SMILES	IL-1B inflam inh	HT1080 IDH1KD tx	TDP1 cell CPT	HT1080NT lethal	DT40 TDP1 no CPT	uPA generation
CN1CCN(c2ccc(CNC(=O)c3ccc(-c4ccnn4C)c4ccoc34)cc2)CC1	16	-1%	?	-28%	?	.
O=C(Nc1cccc(C(=O)N2CCCC2)c1)c1ccccc1Cl	21	-1%	0%	4%	2%	.
CC1(C)Cc2c(sc(NC(=O)c3ccc4c(c3)OCCO4)c2C(N)=O)C(C)(C)N1	-67*	?	-3%	?	11%	-11%
COc1ccc(CCCc2nnc(SCC(=O)N/N=C\c3ccc(O)c(OC)c3)o2)cc1C	-25	-20%	15µM*	-12%	?	-10%
COc1ccc(F)c(CN2CCC(CO)(Cc3cccc(C(F)(F)F)c3)CC2)c1	?	-25%	?	?	?	0%
Cc1ccc(S(=O)(=O)N(C)c2ccc(OC(=O)c3ccc(=O)[nH]c3)cc2)cc1	-4	-1%	?	-2%	?	0%
CC(C)Oc1cc(F)ccc1-c1cc(C(=O)NCC2CCCCC2)[nH]n1	-13	14%	-22%	?	?	.
CC(=O)Nc1ccc(CN(C)c2c(C)nc3ccc(C(=O)N4CCN(C(=O)c5ccco5)CC4)cn23)cc1	22	0%	2%	8%	-16%	.
COC(=O)c1ccc(NC(=O)c2cc3cc4ccc(OC)c(Cl)c4nc3s2)cc1	.	.	-20%	.	-9%	.
O=C1CC(c2nnc(Cc3cccc(Cl)c3)o2)CN1c1ccccc1 (stereo not drawn)	.	.	1%	.	-7%	.
CCc1ccccc1NC(=O)CN(C)S(=O)(=O)c1cccc2nsnc12	.	.	?	.	1%	.
CC1(C(=O)NS(=O)(=O)c2cccc(C#N)c2)CCN1C(=O)c1ccccc1CCc1ccccc1 (stereo not drawn)	28	-15%	-17%	-16%	-4%	.
O=C(NCCc1ccccc1)c1ccc(CSc2nc3cccnc3n2Cc2ccccc2)cc1	.	.	?	.	15µM*	.
CC(Oc1ccccc1)C(=O)Nc1cccc(-c2nc3ccccc3[nH]2)c1 (stereo not drawn)	10	-3%	?	-6%	?	1%
CCOC(=O)C(=CNc1ccc(NC2=NCC(C)S2)cc1)C(=O)OCC (stereo not drawn)	-7	7%	9.2µM*	13%	6.5µM*	-3%
COc1cc(NC(=O)c2cc(C)nc3c2c(C)nn3-c2ccccc2Cl)cc(OC)c1	.	.	?	.	23µM*	.
C(#Cc1ccccc1)C[N+]1(CC#Cc2cccc3ccccc23)CCCC1	-62*	?	0.65µM*	?	0.058µM*	?
Cc1c(CN2CCCC(CO)(Cc3cccc(Cl)c3)C2)cnn1C (stereo not drawn)	-14	4%	-22%	3%	12%	0%
Cc1sc2nc3c(C(=O)N4CCCC4)cc(C(=O)c4ccccc4O)cn3c(=O)c2c1C	?	10%	?	4%	13µM*	4%
COc1ccc(CN2C(=O)CSCC2(C)C(=O)Nc2c(C)cccc2C)cc1OC (stereo not drawn)	-10	11%	-117%	20%	-11%	.
COCCN(Cc1cc2cc3c(cc2nc1Cl)OCO3)C(=O)c1ccc(C)cc1	29	-12%	?	-14%	13µM*	?
Cc1ccc(C)c(-c2nnc(NC(=O)c3ccc4c(c3)OCCO4)o2)c1	.	.	18µM*	.	8.2µM*	.
Cc1ccc(C)c(OCCCn2c(-c3ccc(Cl)cc3)nc3ccccc3c2=O)c1	.	.	-10%	.	-2%	.
CC1NC(=O)NC1CCCCC(=O)O (stereo not drawn)	7	13%	?	23%	?	2%
COC(=O)c1c(NC(=O)c2nc3ccccc3s2)sc2c1CC(C)(C)NC2(C)C	-4	7%	23µM*	-10%	21µM*	7%
Cc1ccc(S(=O)(=O)Nc2cc(C(=O)NCCN3CCCC3)ccc2N2CCCCC2)cc1	-19	?	21µM*	?	16µM*	-2%
COc1ccc(S(=O)(=O)c2c(C(=O)c3ccc(C)c(C)c3)cnc3ccc(C)cc23)cc1	.	.	7.3µM*	.	6.5µM*	.
CSCCC(NC(=O)c1ccco1)C(=O)NC1CCCCCC1 (stereo not drawn)	-1	1%	-5%	-2%	-13%	3%
